Compound activity (PubChem BioAssay)
PfHsp40 yeast: rescue of PfHsp40-mediated yeast toxicity; actives 0.68% (n = 340,000); S. cerevisiae expressing PfHsp40, growth rescue, ATP luminescence; growth rescue, % at 12.5 µM; in the data active means growth rescue above about 28%, passing the limit was not always enough; inconclusive means no clear call, values can overlap the other calls;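 further: yeast W303a lacking pdr1 and pdr3 grown in galactose medium; growth measured after three days at 30 °C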
Mtb bLac sens: beta-lactam sensitization of Mtb H37Rv. inhibition, % at 25 µM. M. tuberculosis H37Rv growth with meropenem, percent inhibition. actives 0.27% (n = 330,000); call rule not given here;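 further: growth measured after seven days incubation then overnight dye step; 0% = bacteria only wells and 100% = bacteria with antibiotic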
Rv3671c protease: inhibits the M. tuberculosis serine protease Rv3671c; P9WHR9; actives 0.048% (n = 320,000); inhibition, % at 5.96 µM; in the data active means inhibition above about 38%;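 further: extracellular domain of Rv3671c used as enzyme; 0% = enzyme with DMSO and 100% = no enzyme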
FadD28 FP inh: blocks FadD28 binding to the bisubstrate probe | fluorescence polarization | inhibition, % at 12.5 µM | actives 0.22% (n = 360,000) | AID 588549; in the data active means inhibition above about 8.5%, passing the limit was not always enough; inconclusive means no clear call, values can overlap the other calls
Mtb UGM inh: Mtb UDP-galactopyranose mutase inhibition; P9WIQ1; purified UGM, fluorescence polarization probe displacement; inhibition, % at 10 µM; actives 0.06% (n = 320,000); AID 504406; in the data active means inhibition above about 10%, passing the limit was not always enough; inconclusive means no clear call, values can overlap the other calls
Target sequence (P9WIQ1 whole entry, looked up): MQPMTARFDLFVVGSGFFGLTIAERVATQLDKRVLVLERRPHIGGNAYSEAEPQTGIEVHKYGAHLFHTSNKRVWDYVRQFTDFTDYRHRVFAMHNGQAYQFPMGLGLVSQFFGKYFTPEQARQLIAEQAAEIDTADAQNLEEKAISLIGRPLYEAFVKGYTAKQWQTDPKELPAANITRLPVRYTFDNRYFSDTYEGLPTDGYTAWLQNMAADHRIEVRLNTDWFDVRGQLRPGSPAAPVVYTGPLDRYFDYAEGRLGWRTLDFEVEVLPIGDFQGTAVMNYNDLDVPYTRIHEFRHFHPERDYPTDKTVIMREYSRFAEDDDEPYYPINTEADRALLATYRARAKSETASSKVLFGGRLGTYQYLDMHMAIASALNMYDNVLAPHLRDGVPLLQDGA
Yp Topo-I inh: inhibitors of Yersinia pestis topoisomerase I. Y. pestis Topo-I cleavage product accumulation, plate reader. activity, % at 10 µM. actives 0.064% (n = 360,000). AID 504884; in the data active means activity above about 50%, passing the limit was not always enough; inconclusive means no clear call, values can overlap the other calls
Numbers without * were called inactive; ? = inconclusive; / = not tested or not shown. Rows were chosen to be rich in hits. Some 0.98% of all compounds tested hit in one or more screens of this group.

SMILES	PfHsp40 yeast	Mtb bLac sens	Rv3671c protease	FadD28 FP inh	Mtb UGM inh	Yp Topo-I inh
COc1ccc(S(=O)(=O)N(C)C[C@@H]2OCc3cn(nn3)CCCC(=O)N([C@H](C)CO)C[C@H]2C)cc1	/	/	/	-3	/	/
Cc1noc(NS(=O)(=O)c2ccc(NC(=O)/C=C/c3ccc(C(C)C)cc3)cc2)c1C	-1	-7	-6	26*	3	13
O=C(CNC(=O)c1ccccc1Br)N/N=C/c1cc(Br)ccc1O	1	-6	22	-3	3	-2
O=C(C1COc2ccccc2O1)N1CCCCC1 (configuration not stated)	-1	2	-4	-2	2	-8
CN(C(=O)COc1ccc(-c2nnco2)cc1)C1CCS(=O)(=O)C1 (configuration not stated)	2	-12	-2	0	2	2
CCc1ccc(NC(=S)N(Cc2ccc(Cl)cc2)Cc2ccc(C(=O)O)cc2)cc1	10	2	-5	17*	-1	11
COCCNC(=O)c1ccc(N2CC3CC(C2)c2cccc(=O)n2C3)c(NC(=O)c2ccccc2Br)c1 (configuration not stated)	/	/	/	0	/	7
CCN(CC)C(=O)c1ccc2c(c1)C1C(Cl)C(Sc3ccccc3[N+](=O)[O-])CC1C(C(=O)O)N2 (configuration not stated)	3	18	6	34*	-1	4
C=CCNC(=S)N1CCC(Cc2ccccc2)CC1	91*	2	/	-2	-1	7
Cc1cccc(COC(=O)CCCNC(=O)c2ccc(Cl)cc2)c1	77*	14	10	-6	2	24
COc1ccc(C(=O)OCC#CCSc2nnc(-c3cccc4ccccc34)o2)cc1	0	10	-6	-5	-3	30
COc1cccc(NCc2cc(=O)oc3cc(C)c(O)cc23)c1	/	-2	0	0	-1	-11
CC(=O)N1c2ccc(S(=O)(=O)NCCC(=O)NCCc3cccc(C)c3)cc2CC1C (configuration not stated)	68*	-3	0	-3	2	12
O=C1c2[nH]c3ccccc3c2CC1N1C(=O)c2ccccc2C1=O (configuration not stated)	/	/	/	-3	/	44
C[C@@H]1CN([C@H](C)CO)S(=O)(=O)c2ccc(C#Cc3ccccc3)cc2O[C@H]1CN(C)C(=O)Nc1ccc2c(c1)OCO2	/	/	/	-2	/	-4
CCCCCCCCCCCCCCCC[N+](C)(C)CCl	4	/	/	20*	/	-33
CC12CCC(=O)C=C1CCC1C2C(O)CC2(C)C1CCC2(O)C(=O)COC(=O)CCC1CCCC1 (configuration not stated)	/	/	/	-3	/	-1
CC(=O)c1ccc(NC(=O)COC(=O)c2ccccc2N=Nc2ccc(N(C)C)cc2)cc1	-1	96	11	-1	-2	-3
O=C(CSc1ccc(-c2ccccc2)nn1)NC1CCCCC1	0	-4	6	2	1	7
C/C(=N\Nc1ccc(C(=O)O)cc1)c1ccc2c(c1)Nc1ccccc1S2	207*	69	5	20*	2	-5
CC(C)(C)c1cc(NCc2ccccn2)n2ncc(-c3ccccc3)c2n1	52*	98	5	0	0	30
O=[N+]([O-])c1cccc(/C=N/n2cnnc2)c1O	-1	?	-3	0	3	-5
Nc1ccc2c(c1)-c1ccccc1S(=O)(=O)N2	-1	5	-2	25*	1	-26
O=C(NNC(=O)c1ccc2ccccc2c1O)Nc1ccc(F)cc1	2	-13	-3	2	1	0
CCN1C(=O)NC(=O)/C(=C\c2cn(CC(=O)N3CCCC3)c3ccccc23)C1=O	1	12	-13	/	52*	8
SMILES	PfHsp40 yeast	Mtb bLac sens	Rv3671c protease	FadD28 FP inh	Mtb UGM inh	Yp Topo-I inh
O=C(/C=C/c1ccccc1)NC(=S)Nc1ccccc1	102*	6	1	-1	-1	2
CN1c2ccccc2SC2C(c3ccccc3)=NOC21 (configuration not stated)	/	/	/	-1	/	/
CCOC(=O)CN1C(=O)N[C@@H](c2cccc(F)c2)C(C(=O)OC)=C1C	40*	-17	2	-4	3	0
O=C(Cn1nnc(-c2ccccc2)n1)NNC(=O)c1ccc(Br)cc1	1	3	5	-4	1	56*
COc1ccc(C(=O)Nc2cccc(NC(=O)c3ccc(OC)c(OC)c3)n2)cc1OC	0	2	-19	-12	1	11
COC(=O)Cn1cc(C=C2C(=O)N(C)C(=O)N(C)C2=O)c2ccccc21	/	0	-12	/	14*	/
C[C@@H]1CN([C@@H](C)CO)C(=O)CCCn2nncc2CO[C@@H]1CN(C)C(=O)C1CCCCC1	/	/	/	1	/	4
Cc1ccc(S(=O)(=O)NC(=O)c2cccn2C)cc1	-1	-2	-3	-1	3	2
Cc1cc(C)c(S(=O)(=O)N2CCN(c3ccccn3)CC2)c(C)c1	53*	/	/	-5	/	21
C[C@@H]1CC[C@@]23COC(=O)C2=CCC[C@@H]3[C@@]1(C)CC/C(=C/CO)CO	0	0	-11	-1	0	2
COC(=O)c1ccccc1NC1=C/C(=N\S(=O)(=O)c2ccc(C(=O)O)cc2)c2ccccc2C1=O	17	53	-92	24*	0	-2
O=C(c1cnc(Cc2c[nH]c3ccccc23)c(I)c1)N1CCN(Cc2ccccc2)CC1	/	/	/	-1	/	31
C[C@@H]1CN([C@H](C)CO)C(=O)c2c(c3ccccc3n2C)-c2ccccc2CO[C@H]1CN(C)S(=O)(=O)c1cn(C)cn1	/	/	/	-1	/	26
Cc1[nH]n(-c2ccc(Cl)cc2)c(=O)c1C(=O)c1ccccc1	87*	68	-1	-2	0	2
CCCN(C(=O)c1cccc(S(=O)(=O)N2CCN(Cc3ccccc3)CC2)c1)C1CCS(=O)(=O)C1 (configuration not stated)	0	-11	3	-2	7	19
CCCNC(=O)c1cc(C2CCCCN2C(=O)c2ccccc2)on1 (configuration not stated)	/	/	/	-3	/	5
C[C@H](CO)N1C[C@H](C)[C@H](CN(C)C(=O)Nc2ccc(C(F)(F)F)cc2)OCc2cnnn2CCCC1=O	/	/	/	-2	/	0
O=C(Cc1cccs1)NNC(=S)NCc1ccc(Cl)cc1	72*	-6	-5	-5	1	-3
COc1ccc2c(c1)c1nnc(SC)nc1n2C	59*	-6	-16	-3	2	9
CCOc1cc(C(=O)NC(=S)Nc2cccnc2)cc(OCC)c1OCC	0	8	-3	-1	-2	4
COc1ccc2c(CN(C)Cc3ccccc3)cc(=O)oc2c1	/	/	/	-4	/	/
COc1cc(C(=O)Nc2ccc(Br)cc2C(=O)c2cc(OC)c(OC)c(OC)c2)cc(OC)c1OC	1	-5	4	0	-1	4
Oc1ccccc1Oc1ncc(Br)c(N2CCOCC2)n1	-1	-2	-5	-4	0	0
O=[N+]([O-])c1cccc(-c2csc(Nc3ccccc3)n2)c1	0	96	-2	-1	0	-5
CC1(C)Cc2cccc(OCC(=O)N3CCN(c4cccc(C(F)(F)F)c4)CC3)c2O1	41*	-7	3	-4	-1	2
C=C(C)C1Cc2c(C)nn(-c3nc(C)cc(C)n3)c2C1 (configuration not stated)	113*	99	2	0	3	23
CC(=O)N1CCN(S(=O)(=O)c2cccc(C(=O)OCC(=O)NCc3ccccc3Cl)c2)CC1	/	/	/	-1	/	12
